# Reference: PubChem BioAssay (NCI)
# Compounds without any hit were thinned out: in the full panel of roughly 79,000, 15% have a hit. Unmarked numbers belong to inactive results. Activity calls are given as the source filed them. Cut-off read from the data, not from the text of the source: active = growth inhibition above about 70%; inactive = the rest.
# Key:
# [1] = NCI Yeast Anticancer Drug Screen. Data for the rad52 strain (AID 147);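 note: 0% = growth of vehicle-treated control cultures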; conditions: S. cerevisiae rad52 mutant growth inhibition, stronger effect = higher value
# Summary of the method: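 Growth of repair-deficient yeast cells was compared between compound-treated and vehicle-treated cultures to give percent inhibition.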
# [2] = NCI Yeast Anticancer Drug Screen. Data for the wt1 strain (AID 149);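 note: 0% = growth of vehicle-treated wt1 cultures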; conditions: S. cerevisiae wt1 strain (SPY 50644) growth inhibition, stronger effect = higher value
# Summary of the method: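 Growth inhibition read against vehicle controls after compound exposure of the wt1 yeast strain.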
# [3] = NCI Yeast Anticancer Drug Screen. Data for the rad50EPP+ strain (AID 151);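 note: 0% = growth of vehicle-treated control cultures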; conditions: S. cerevisiae rad50 mutant strain, stronger effect = higher value
# Summary of the method: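 Measured: growth inhibition of rad50EPP+ yeast. Reference: vehicle-treated controls. Screen uses strains with defined genetic alterations in DNA damage repair or cell cycle control.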
# [4] = NCI Yeast Anticancer Drug Screen. Data for the mgt1 strain (AID 153); conditions: S. cerevisiae mgt1 mutant growth inhibition, stronger effect = higher value
# Summary of the method: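 Compounds were applied to mgt1 mutant yeast, and growth was then compared against vehicle-treated control cultures to give percent inhibition.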
# [5] = NCI Yeast Anticancer Drug Screen. Data for the rad50 strain (AID 155);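 note: 0% = growth of vehicle-only cultures of the same strain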; conditions: S. cerevisiae rad50 strain growth inhibition, stronger effect = higher value
# Summary of the method: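 Readout: growth inhibition relative to vehicle-treated cultures. Compound exposure was carried out in a genetically defined yeast strain deficient in DNA damage repair.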
# [6] = NCI Yeast Anticancer Drug Screen. Data for the mec2-1 strain (AID 157); conditions: S. cerevisiae mec2-1 strain, stronger effect = higher value
# Summary of the method: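 Compounds were applied to mec2-1 yeast cells. Their growth was then compared with that of vehicle-treated cultures to give growth inhibition.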
# [7] = NCI Yeast Anticancer Drug Screen. Data for the rad14 strain (AID 159);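 note: 0% = growth of vehicle-treated control cultures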; conditions: S. cerevisiae rad14 strain growth inhibition, stronger effect = higher value
# Summary of the method: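 Growth inhibition vs vehicle controls; genetically altered yeast strain (DNA damage repair defect) treated with test compounds.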
# [8] = NCI Yeast Anticancer Drug Screen. Data for the sgs1 mgt1 strain (AID 161);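 note: 0% = growth of cultures given vehicle only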; conditions: S. cerevisiae sgs1 mgt1 strain, stronger effect = higher value
# Summary of the method: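 Growth of a repair-deficient yeast mutant was monitored after compound treatment and expressed as inhibition relative to vehicle-treated cultures.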
# [9] = NCI Yeast Anticancer Drug Screen. Data for the CLN2oe strain (AID 163);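 note: 0% = growth of vehicle-only control cultures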; conditions: S. cerevisiae CLN2oe strain, stronger effect = higher value
# Summary of the method: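 Cells of an engineered yeast line with disturbed cell-cycle regulation are treated with compound. Inhibition of growth is then calculated relative to the vehicle-treated reference.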
# [10] = NCI Yeast Anticancer Drug Screen. Data for the cln2 rad14 strain (AID 165);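 note: 0% = growth equal to vehicle treated cultures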; conditions: S. cerevisiae cln2 rad14 strain, stronger effect = higher value
# Summary of the method: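 Strain: cln2 rad14 yeast, altered in cell cycle control and DNA damage repair. Read-out: growth inhibition vs vehicle.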
# [11] = NCI Yeast Anticancer Drug Screen. Data for the bub3 strain (AID 167); conditions: S. cerevisiae bub3 mutant strain, stronger effect = higher value
# Summary of the method: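 Readout: yeast growth inhibition, expressed relative to vehicle-only wells. The test organism is a mutant strain from a panel with lesions in DNA repair or checkpoint genes.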
# [12] = NCI Yeast Anticancer Drug Screen. Data for the wt2 strain (AID 169);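 note: 0% = growth of vehicle-treated yeast cultures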; conditions: S. cerevisiae wt2 strain growth inhibition, stronger effect = higher value
# Summary of the method: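 Growth of compound-treated yeast is measured and expressed as inhibition relative to vehicle-only controls.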
# [13] = NCI Yeast Anticancer Drug Screen. Data for the mlh1 strain (AID 171);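 note: 0% = growth of vehicle-treated control cultures of the same strain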; conditions: S. cerevisiae mlh1 strain growth inhibition, stronger effect = higher value
# Summary of the method: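 Test agents were incubated with yeast bearing a defined DNA damage repair or cell cycle control alteration; values are growth inhibition normalised to vehicle-treated cultures.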
# [14] = NCI Yeast Anticancer Drug Screen. Data for the sgs1 strain (AID 173);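 note: 0% = growth of vehicle-only control cultures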; conditions: S. cerevisiae sgs1 mutant, stronger effect = higher value
# Summary of the method: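 Strain with an altered DNA repair or cell cycle pathway exposed to compound. Growth then measured. Value = inhibition versus vehicle control.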
# [15] = NCI Yeast Anticancer Drug Screen. Data for the mlh1 rad18 strain (AID 175); conditions: S. cerevisiae mlh1 rad18 strain growth inhibition, stronger effect = higher value
# Summary of the method: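 A repair-deficient yeast strain is exposed to test compound, and growth is scored relative to vehicle-treated controls.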
# [16] = NCI Yeast Anticancer Drug Screen. Data for the rad18 strain (AID 177); conditions: S. cerevisiae rad18 mutant growth inhibition, stronger effect = higher value
# Summary of the method: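 DNA-repair-defective yeast; compound treatment; growth inhibition scored against vehicle.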
# [17] = at 5.0 µM (retest, dose inferred, filed as 0.5)
# [18] = at 50.0 µM (retest, dose inferred, filed as 5.0)
structure (smiles),measurement,setting,value
CCC1(O)C(=O)OCc2c1cc1n(c2=O)Cc2c-1nc1ccccc1c2OC (configuration not stated),growth inhibition,[1]; at 1.2 µM,80% (active)
same,growth inhibition,[1]; at 3.7 µM,90% (active)
same,growth inhibition,[1]; at 11.0 µM,93% (active)
same,growth inhibition,[1]; at 33.0 µM,93% (active)
same,growth inhibition,[1]; at 100.0 µM,90% (active)
same,growth inhibition,[2]; at 1.2 µM,11%
same,growth inhibition,[2]; at 3.7 µM,12%
same,growth inhibition,[2]; at 11.0 µM,13%
same,growth inhibition,[2]; at 33.0 µM,12%
same,growth inhibition,[2]; at 100.0 µM,11%
same,growth inhibition,[3]; at 1.2 µM,15%
same,growth inhibition,[3]; at 3.7 µM,28%
same,growth inhibition,[3]; at 11.0 µM,10%
same,growth inhibition,[3]; at 33.0 µM,22%
same,growth inhibition,[3]; at 100.0 µM,27%
same,growth inhibition,[4]; at 1.2 µM,-1%
same,growth inhibition,[4]; at 3.7 µM,10%
same,growth inhibition,[4]; at 11.0 µM,4%
same,growth inhibition,[4]; at 33.0 µM,8%
same,growth inhibition,[4]; at 100.0 µM,-10%
same,growth inhibition,[5]; at 1.2 µM,85% (active)
same,growth inhibition,[5]; at 3.7 µM,93% (active)
same,growth inhibition,[5]; [17],94% (active)
same,growth inhibition,[5]; at 11.0 µM,94% (active)
same,growth inhibition,[5]; at 33.0 µM,94% (active)
same,growth inhibition,[5]; [18],90% (active)
same,growth inhibition,[5]; at 50.0 µM,71.2% (active)
same,growth inhibition,[5]; at 100.0 µM,93% (active)
same,growth inhibition,[6]; at 1.2 µM,1%
same,growth inhibition,[6]; at 3.7 µM,13%
same,growth inhibition,[6]; [17],54%
same,growth inhibition,[6]; at 11.0 µM,28%
same,growth inhibition,[6]; at 33.0 µM,41%
same,growth inhibition,[6]; [18],62%
same,growth inhibition,[6]; at 50.0 µM,33.1%
same,growth inhibition,[6]; at 100.0 µM,43%
same,growth inhibition,[7]; at 1.2 µM,6%
same,growth inhibition,[7]; at 3.7 µM,17%
same,growth inhibition,[7]; at 11.0 µM,15%
same,growth inhibition,[7]; at 33.0 µM,20%
same,growth inhibition,[7]; at 100.0 µM,15%
same,growth inhibition,[8]; [17],31%
same,growth inhibition,[8]; [18],33%
same,growth inhibition,[8]; at 50.0 µM,-13.6%
same,growth inhibition,[9]; at 1.2 µM,-8%
same,growth inhibition,[9]; at 3.7 µM,8%
same,growth inhibition,[9]; at 11.0 µM,16%
same,growth inhibition,[9]; at 33.0 µM,24%
same,growth inhibition,[9]; at 100.0 µM,27%
same,growth inhibition,[10]; [17],19%
same,growth inhibition,[10]; [18],18%
same,growth inhibition,[10]; at 50.0 µM,2.7%
same,growth inhibition,[11]; at 1.2 µM,-10%
same,growth inhibition,[11]; at 3.7 µM,-1%
same,growth inhibition,[11]; [17],6%
same,growth inhibition,[11]; at 11.0 µM,0%
same,growth inhibition,[11]; at 33.0 µM,0%
same,growth inhibition,[11]; [18],11%
same,growth inhibition,[11]; at 50.0 µM,-41.5%
same,growth inhibition,[11]; at 100.0 µM,-13%
same,growth inhibition,[12]; at 1.2 µM,10%
same,growth inhibition,[12]; at 3.7 µM,-5%
same,growth inhibition,[12]; at 11.0 µM,-10%
same,growth inhibition,[12]; at 33.0 µM,2%
same,growth inhibition,[12]; at 100.0 µM,-17%
same,growth inhibition,[13]; at 1.2 µM,7%
same,growth inhibition,[13]; at 3.7 µM,19%
same,growth inhibition,[13]; at 11.0 µM,22%
same,growth inhibition,[13]; at 33.0 µM,20%
same,growth inhibition,[13]; at 100.0 µM,8%
same,growth inhibition,[14]; at 1.2 µM,12%
same,growth inhibition,[14]; at 3.7 µM,18%
same,growth inhibition,[14]; at 11.0 µM,20%
same,growth inhibition,[14]; at 33.0 µM,25%
same,growth inhibition,[14]; at 100.0 µM,8%
same,growth inhibition,[15]; [17],43%
same,growth inhibition,[15]; [18],33%
same,growth inhibition,[16]; at 1.2 µM,1%
same,growth inhibition,[16]; at 3.7 µM,-4%
same,growth inhibition,[16]; at 11.0 µM,5%
same,growth inhibition,[16]; at 33.0 µM,1%
same,growth inhibition,[16]; at 100.0 µM,1%
